From PubChem BioAssay (NCATS)
Results filed as inconclusive are left out. Active and inactive are the calls of the source. The call rests on the fitted dose curve; in most records, active means well fitted inhibition curve with a large enough effect; inconclusive means small, poorly fitted or top-dose-only effect; inactive means flat fitted curve, though single readings scatter.

Experiments:
Experiment in all cases: qHTS profiling for inhibitors of Plasmodium falciparum proliferation (AID 504749); further: nearly all actives have a fitted effect of over 60% in size
Conditions in all cases: P. falciparum in erythrocytes, SYBR Green DNA, 72 h; series mostly up to 28.7 µM
CP252 = system: CP252
Procedure, shortened: (§1)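 Parasite proliferation within erythrocytes, 72 h exposure. Endpoint: SYBR Green I fluorescence after overnight lysis at room temperature. Controls: 0.29 uM artemisinin, DMSO.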

CP256 = system: CP256
Procedure, shortened: as §1

CP260 = system: CP260
Procedure, shortened: as §1

CP262 = system: CP262
Procedure, shortened: as §1

CP265 = system: CP265
Procedure, shortened: as §1

CP266 = system: CP266
Procedure, shortened: as §1

CP268 = system: CP268
Procedure, shortened: as §1

CP269 = system: CP269
Procedure, shortened: as §1

CP286 = system: CP286
Procedure, shortened: as §1

CP291 = system: CP291
Procedure, shortened: as §1

CP297 = system: CP297
Procedure, shortened: as §1

CP305 = system: CP305
Procedure, shortened: as §1

CP315 = system: CP315
Procedure, shortened: as §1

CP325 = system: CP325
Procedure, shortened: as §1

CP329 = system: CP329
Procedure, shortened: as §1

CP335 = system: CP335
Procedure, shortened: as §1

DFO2036 = system: DFO2036
Procedure, shortened: as §1

DIV14 = system: DIV14
Procedure, shortened: as §1

DIV17 = system: DIV17
Procedure, shortened: as §1

DIV30 = system: DIV30
Procedure, shortened: as §1

ECU = system: ECU
Procedure, shortened: as §1

FAB9 = system: FAB9
Procedure, shortened: as §1

GB4 = system: GB4
Procedure, shortened: as §1

HB3 = system: HB3
Procedure, shortened: as §1

ICS = system: ICS
Procedure, shortened: as §1

JCK = system: JCK
Procedure, shortened: as §1

N140 = system: N140
Procedure, shortened: as §1

P93_24 = system: P93_24
Procedure, shortened: as §1

P94_40 = system: P94_40
Procedure, shortened: as §1

PAD = system: PAD
Procedure, shortened: as §1

PC15 = system: PC15
Procedure, shortened: as §1

PC49 = system: PC49
Procedure, shortened: as §1

SC27B = system: SC27B
Procedure, shortened: as §1

TAB109 = system: TAB109
Procedure, shortened: as §1

TAB113 = system: TAB113
Procedure, shortened: as §1

TAB165 = system: TAB165
Procedure, shortened: as §1

W2 = system: W2
Procedure, shortened: as §1

Measured: Potency
Potency means the concentration at half of the fitted maximal effect.

CCC(C)n1ncn(-c2ccc(N3CCN(c4ccc(OCC5COC(Cn6cncn6)(c6ccc(Cl)cc6Cl)O5)cc4)CC3)cc2)c1=O (configuration not stated)
active: CP260 6.31 µM | CP286 4.47 µM | CP335 4.26 µM | ICS 2.51 µM | W2 2.13 µM
inactive: all other assays above
